Inconclusive results are not listed. Calls of active or inactive are those of the source. Unless noted, the call rests on the fitted dose curve; in most records, active means well fitted curve in the direction sought with a large enough effect in the repeat runs; inconclusive means weak or mixed curves; inactive means no such curve, though single readings can be large; an effect the other way counts as inactive or inconclusive.
Assays:
[1] = qHTS assay for small molecule agonists of the p53 signaling pathway (AID 651631; calls by dose curve; further: nearly all actives have a fitted effect of over 15% in size; further: potency means the concentration at half of the fitted maximal effect)
Outline: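 Fluorescence intensity from cleaved LiveBLAzer B/G substrate (2 h, room temperature) served as the signal. Beforehand, HCT-116 reporter cells bearing p53 response elements were treated 16 h at 37 °C with DMSO-dissolved compounds.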

[2] = qHTS assay for small molecules that induce genotoxicity in human embryonic kidney cells expressing luciferase-tagged ATAD5 (AID 651632); further: nearly all actives have a fitted effect of over 15% in size; further: potency means the concentration at half of the fitted maximal effect
Outline: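 Cells were seeded at 2,000 per well, dosed with compound, and incubated 16 hr at 37C in 5% CO2. Luciferase activity was then quantified after a 30 min room-temperature incubation with Amplite.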

[3] = qHTS assay for small molecule agonists of the p53 signaling pathway - cell viability (AID 651633; calls by dose curve;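 further: p53RE-bla HCT reporter cells with a stable beta-lactamase p53 reporter; series mostly up to about 83 µM; nearly all actives have a fitted effect of over 30% in size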)
Outline: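 p53RE-bla cells were treated with compound for 16 hours at 37 C. Cytotoxicity was then measured as CellTiter-Glo luminescence after 30 min at room temperature.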

[4] = qHTS assay for small molecules that induce genotoxicity in human embryonic kidney cells expressing luciferase-tagged ATAD5 - cell viability (AID 651634; calls by dose curve; further: nearly all actives have a fitted effect of over 25% in size)
Outline: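 Cells (HEK293T, luciferase-tagged ATAD5) are seeded at 2,000 per well, dosed with compound or DMSO vehicle, and incubated 15.5 hr at 37C and 5% CO2. CellTiter-Fluor is added for 30 min before fluorescence is measured.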

[5] = qHTS assay for small molecule disruptors of the mitochondrial membrane potential - cell viability (AID 720634; calls by dose curve;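 further: human HepG2 liver cancer cells; series mostly up to about 83 µM; nearly all actives have a fitted effect of over 20% in size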)
Outline: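 Cytotoxicity was measured by ATP quantitation in HepG2 wells that had first been treated with compound for 1 hr and stained with m-MPI dye; CellTiter-Glo incubation was 30 min at room temperature.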

[6] = qHTS assay for small molecule disruptors of the mitochondrial membrane potential (AID 720635)
Outline: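 HepG2 cells exposed to compound 1 hr at 37C, then Mito-MPS dye 30 min. Ratio read of aggregate (540/590 nm) versus monomer (490/535 nm) fluorescence.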

[7] = qHTS assay to test for compound auto fluorescence at 590 nm (red) in HepG2 cells (AID 720674)
Outline: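 Fluorescence at 590 nm emission following 540 nm excitation was recorded from HepG2 wells one hour after compound transfer, with DMSO-only wells as vehicle and Rose Bengal sodium equivalency as the scale.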

[8] = qHTS assay to test for compound auto fluorescence at 535 nm (green) in HepG2 cells (AID 720675)
[9] = qHTS assay to test for compound auto fluorescence at 460 nm (blue) in HEK293 cells (AID 720678)
Outline: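 HEK293 cells (2,000 per well, medium with 10% dialyzed FBS) attached for 4-5 hr at 37C, then received compound and stood overnight at 37C, 5% CO2. Blue fluorescence was read at Ex/Em 405/460 nm and expressed relative to triamterene.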

[10] = qHTS assay to test for compound auto fluorescence at 590 nm (red) in HEK293 cells (AID 720679)
Outline: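 HEK293 cells (2,000/well, medium with 10% dialyzed FBS) attached for 4-5 hr at 37C, received 23 nL compound and were incubated overnight at 37C, 5% CO2. Red fluorescence was then read at 540/590nm Ex/Em, referenced to Rose Bengal sodium.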

[11] = qHTS assay to test for compound auto fluorescence at 535 nm (green) in HEK293 cells (AID 720680)
[12] = qHTS assay to test for compound auto fluorescence at 460 nm (blue) in HEK293 cell free culture (AID 720681)
Outline: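 Compounds were added to cell-free DMEM with 10% FBS and fluorescence read directly. The blue channel used 405 nm excitation and 460 nm emission, with triamterene as the reference fluorophore.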

[13] = qHTS assay to test for compound auto fluorescence at 535 nm (green) in HEK293 cell free culture (AID 720682)
Outline: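 Intrinsic compound fluorescence is measured in culture medium containing 10% FBS, with excitation at 485 nm and detection at 535 nm, referenced to fluorescein.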

[14] = qHTS assay to test for compound auto fluorescence at 590 nm (red) in HepG2 cell free culture (AID 720684)
Outline: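 Rose Bengal sodium served as the reference for red signal. Test compounds were dispensed into serum-containing MEM (10% FBS) without cells, and plates were read at 540/590 nm.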

[15] = qHTS assay to test for compound auto fluorescence at 460 nm (blue) in HepG2 cell free culture (AID 720685)
Outline: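 Cell-free plates of MEM plus 10% FBS received 23 nL compound or DMSO vehicle; blue-channel (405/460 nm) intensity scored against triamterene as reference fluorophore.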

[16] = qHTS assay to test for compound auto fluorescence at 460 nm (blue) in HepG2 cells (AID 720687)
Outline: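 HepG2 cells in MEM with 10% FBS, attached overnight at 37 C, were exposed to compound or DMSO for 1 hr at 37 C, 5% CO2. Blue fluorescence was read at 405/460 nm, with triamterene as reference fluorophore.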

[17] = qHTS assay to test for compound auto fluorescence at 590 nm (red) in HEK293 cell free culture (AID 720683)
Outline: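 Cell-free wells of DMEM with 10% FBS received compound, and intrinsic fluorescence was read at excitation/emission 540/590 nm. Values expressed as equivalence to Rose Bengal sodium.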

[18] = qHTS assay to test for compound auto fluorescence at 535 nm (green) in HepG2 cell free culture (AID 720686)
[19] = molecular target: Glucocorticoid receptor (Homo sapiens) (UniProt P04150); assay: qHTS assay to identify small molecule agonists of the glucocorticoid receptor (GR) signaling pathway (AID 720691; active means well fitted activation curve with a large enough effect in the signal ratio in the repeat runs, not every such curve was filed as active; the % refers to the signal ratio)
Outline: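 Steps: seed GR-bla HeLa cells, incubate 4 h at 37 C/5% CO2; pin-transfer DMSO-dissolved compounds; incubate 18 h at 37 C; add LiveBLAzer B/G FRET substrate; after 2 h at room temperature, measure fluorescence.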

[20] = molecular target: Glucocorticoid receptor (Homo sapiens) (UniProt P04150); assay: qHTS assay to identify small molecule antagonists of the glucocorticoid receptor (GR) signaling pathway (AID 720692; active means well fitted inhibition curve with a large enough effect in the signal ratio in the repeat runs, not every such curve was filed as active; the % refers to the signal ratio)
Outline: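 Antagonism was scored as loss of dexamethasone-driven (5 nM final) reporter signal in HeLa cells bearing a glucocorticoid response element–beta-lactamase construct, after 18 h compound exposure at 37 C and 2 h FRET substrate loading.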
On the % scale 0 is the no-effect control and ±100 the full control effect.

Sequence of Glucocorticoid receptor (Homo sapiens) (P04150 whole entry, looked up): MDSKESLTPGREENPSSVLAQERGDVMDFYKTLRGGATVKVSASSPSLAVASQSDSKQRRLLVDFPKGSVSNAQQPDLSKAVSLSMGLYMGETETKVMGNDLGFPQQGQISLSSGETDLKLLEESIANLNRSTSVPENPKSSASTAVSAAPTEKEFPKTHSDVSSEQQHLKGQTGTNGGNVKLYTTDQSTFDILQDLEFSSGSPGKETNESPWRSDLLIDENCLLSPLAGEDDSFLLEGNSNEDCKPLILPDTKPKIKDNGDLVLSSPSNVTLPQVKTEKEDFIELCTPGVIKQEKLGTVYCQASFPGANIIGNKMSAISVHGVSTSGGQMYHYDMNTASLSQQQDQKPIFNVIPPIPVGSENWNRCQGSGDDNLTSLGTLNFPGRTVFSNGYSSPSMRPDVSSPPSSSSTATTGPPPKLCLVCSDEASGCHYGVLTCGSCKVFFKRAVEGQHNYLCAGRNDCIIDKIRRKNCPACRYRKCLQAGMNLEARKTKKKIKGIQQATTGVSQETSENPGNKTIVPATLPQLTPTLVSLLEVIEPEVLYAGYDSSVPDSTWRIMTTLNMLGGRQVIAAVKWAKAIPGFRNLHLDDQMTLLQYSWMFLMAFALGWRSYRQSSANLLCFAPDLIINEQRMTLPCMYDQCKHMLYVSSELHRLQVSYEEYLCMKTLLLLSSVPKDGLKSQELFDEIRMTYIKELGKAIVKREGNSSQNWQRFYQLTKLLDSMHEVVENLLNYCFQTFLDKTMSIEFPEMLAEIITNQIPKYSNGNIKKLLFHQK

C[C@@H]1C[C@H]2[C@@H]3CCC4=CC(=O)C=C[C@]4(C)[C@@]3(F)[C@@H](O)C[C@]2(C)[C@@]1(O)C(=O)COP(=O)(O)O
inactive: Potency [1] | Potency [2] | Potency [3] | Potency [4] | outcome [5] | Potency [6] | outcome [7] | outcome [8] | Potency [9] | outcome [10] | outcome [11] | Potency [12] | outcome [13] | outcome [14] | Potency [15] | Potency [16]

COc1ccc(C2C(=O)c3ccccc3C2=O)cc1
inactive: Potency [1] | Potency [2] | Potency [3] | Potency [4] | outcome [5] | Potency [6] | outcome [7] | outcome [8] | Potency [9] | outcome [10] | outcome [11] | Potency [12] | outcome [13] | outcome [17] | outcome [14] | Potency [15] | outcome [18] | Potency [16] | Potency [19] | Potency [20]

CC(=O)OCCC1CCCCC1
inactive: Potency [1] | Potency [2] | Potency [3] | Potency [4] | outcome [5] | Potency [6] | outcome [7] | outcome [8] | Potency [9] | outcome [10] | outcome [11] | Potency [12] | outcome [13] | outcome [17] | outcome [14] | Potency [15] | outcome [18] | Potency [16] | Potency [19]

ClC1=C(Cl)C1(Cl)Cl
inactive: Potency [1] | Potency [2] | Potency [3] | Potency [4] | outcome [5] | Potency [6] | outcome [7] | outcome [8] | Potency [9] | outcome [11] | outcome [13] | outcome [17] | outcome [14] | Potency [15] | outcome [18] | Potency [16]

CC(C)(C(=O)c1cccnc1)c1cccnc1
inactive: Potency [1] | Potency [2] | Potency [3] | Potency [4] | outcome [5] | Potency [6] | fluorescence, relative to Rose Bengal [7] -0.433% [at 18.6 µM] | fluorescence, % of fluorescein control [8] -0.0177% [at 18.6 µM] | fluorescence, % of triamterene [9] -0.0025% [at 18.6 µM] | fluorescence, % of fluorescent control [10] -0.175% [at 18.6 µM] | fluorescence, % of fluorescent control [12] -0.108% [at 18.6 µM] | activity change [13] 0.0185% [at 18.6 µM] | fluorescence, % of fluorescent control [17] 0.0451% [at 18.6 µM] | fluorescence, % of Rose Bengal [14] 0.0034% [at 18.6 µM] | fluorescence, % of fluorescent control [15] -0.0441% [at 18.6 µM] | fluorescence, % of fluorescein control [18] 0.0796% [at 18.6 µM] | fluorescence, % of fluorescent control [16] -0.0372% [at 18.6 µM] | Potency [19]

CC(=O)N[C@@H](Cc1ccc(O)cc1)C(=O)O
inactive: Potency [1] | Potency [2] | Potency [3] | Potency [4] | outcome [5] | Potency [6] | outcome [7] | outcome [8] | Potency [9] | outcome [10] | outcome [11] | Potency [12] | outcome [13] | outcome [17] | outcome [14] | Potency [15] | outcome [18] | Potency [16] | Potency [19] | Potency [20]

CC[C@H]1OC(=O)[C@H](C)[C@@H](O[C@H]2C[C@@](C)(OC)[C@@H](O)[C@H](C)O2)[C@H](C)[C@@H](O[C@@H]2O[C@H](C)C[C@H](N(C)C)[C@H]2O)[C@](C)(O)C[C@@H](C)C(=O)[C@H](C)[C@@H](O)[C@]1(C)O
inactive: Potency [1] | Potency [2] | Potency [3] | Potency [4] | outcome [5] | Potency [6] | outcome [7] | outcome [8] | Potency [9] | outcome [10] | outcome [11] | Potency [12] | outcome [13] | outcome [17] | outcome [14] | Potency [15] | outcome [18] | Potency [16]

CNc1c2c(nn1C)CCCC2
inactive: Potency [1] | Potency [2] | Potency [3] | Potency [4] | outcome [5] | outcome [8] | outcome [10] | outcome [11] | Potency [12] | outcome [13] | outcome [17] | outcome [14] | Potency [15] | Potency [16] | Potency [19] | Potency [20]

Cc1ccc(Cl)cc1N
inactive: Potency [1] | Potency [2] | Potency [3] | Potency [4] | outcome [5] | outcome [7] | outcome [8] | Potency [9] | outcome [10] | outcome [11] | outcome [13] | outcome [17] | outcome [14] | Potency [15] | outcome [18] | Potency [16] | Potency [19]

CNCc1ccc(NC(=O)c2c[nH]c3c2C(=O)CCC3)cc1
inactive: Potency [1] | Potency [2] | Potency [3] | Potency [4] | outcome [5] | outcome [7] | outcome [8] | Potency [9] | outcome [10] | outcome [11] | Potency [12] | outcome [13] | outcome [17] | outcome [14] | Potency [15] | Potency [16] | Potency [19]

Nc1nc2ccc(OC(F)(F)F)cc2s1
inactive: Potency [3] | Potency [4] | outcome [5] | outcome [7] | outcome [8] | Potency [9] | outcome [10] | outcome [11] | outcome [13] | outcome [17] | outcome [14] | Potency [15] | outcome [18] | Potency [16] | Potency [19]
active: Potency [1] 7.5 µM | Potency [2] 11.9 µM

CCC(=O)OCc1ccc(OC)cc1
inactive: Potency [1] | Potency [2] | Potency [3] | Potency [4] | outcome [5] | Potency [6] | outcome [7] | outcome [8] | outcome [11] | Potency [12] | outcome [13] | outcome [17] | outcome [14] | Potency [15] | outcome [18] | Potency [16] | Potency [19] | Potency [20]

CCNc1nc(N)nc(Cl)n1
inactive: Potency [1] | Potency [2] | Potency [3] | Potency [4] | outcome [5] | outcome [7] | outcome [8] | Potency [9] | outcome [10] | outcome [13] | outcome [14] | Potency [15] | Potency [16]

COc1ccc(-c2cc(C(F)F)nn2-c2ccc(S(N)(=O)=O)cc2)cc1F
inactive: Potency [1] | Potency [2] | Potency [3] | Potency [4] | outcome [5] | outcome [7] | outcome [8] | Potency [9] | outcome [10] | outcome [11] | Potency [12] | outcome [13] | outcome [17] | outcome [14] | Potency [15] | outcome [18] | Potency [16]

CCOCCC(=O)OCC
inactive: Potency [1] | Potency [2] | Potency [3] | Potency [4] | outcome [5] | outcome [7] | outcome [8] | Potency [9] | outcome [10] | outcome [11] | Potency [12] | outcome [13] | outcome [17] | outcome [14] | Potency [15] | outcome [18] | Potency [16]
